# Measured values published in PubChem BioAssay (NCI).
# This is part of a sample that, as a whole, favours compounds with a hit. Of some 83,000 tested, about 20% had one in any assay.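 Step 1: grow cells in 96-well plates. Step 2: add test compound at a single concentration. Step 3: incubate 48 h. Step 4: record percent growth.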 Unmarked numbers belong to inactive results. Calls of active or inactive are those of the source. The calls were made as follows: active = growth percent below 10; inactive = the rest.
# Key:
# Assay in all cases: NCI-60 one-dose screen, 48 h (100 = growth as untreated, 0 = no growth, -100 = all killed)
# Conditions in all cases: 10 µM unless noted
# [1] = test system: DU-145 prostate
# [2] = test system: K-562 leukemia
# [3] = test system: MALME-3M melanoma
# [4] = test system: MDA-MB-231 breast
# [5] = test system: RXF 393 renal
# [6] = test system: SF-268 CNS
# [7] = test system: SF-295 CNS
# [8] = test system: SF-539 CNS
# [9] = test system: UACC-257 melanoma
# [10] = test system: M14 melanoma
# [11] = test system: HCT-15 colon
# [12] = test system: HT29 colon
# [13] = test system: SNB-75 CNS
# [14] = test system: SNB-19 CNS
# [15] = test system: U251 CNS
# [16] = test system: PC-3 prostate
# [17] = test system: SK-MEL-5 melanoma
# [18] = test system: UACC-62 melanoma
# [19] = test system: LOX IMVI melanoma
# [20] = test system: SK-MEL-28 melanoma
Structure (SMILES),growth [1],growth [2],growth [3],growth [4],growth [5],growth [6],growth [7],growth [8],growth [9],growth [10],growth [11],growth [12],growth [13],growth [14],growth [15],growth [16],growth [17],growth [18],growth [19],growth [20]
CC(C)CN1CC(C(=O)Nc2ccc3c(c2)-c2ccccc2C3)CC1=O (stereo not given),80% [50 µM],64.7% [50 µM],58.7% [50 µM],55.9% [50 µM],79.7% [50 µM],60.8% [50 µM],76.1% [50 µM],72% [50 µM],39.9% [50 µM],77.4% [50 µM],49.7% [50 µM],87.8% [50 µM],45.7% [50 µM],72.1% [50 µM],72.8% [50 µM],57.1% [50 µM],69.4% [50 µM],47.3% [50 µM],75.9% [50 µM],80% [50 µM]
Cn1c(=O)c2c(c3ccccc31)OC(N)=C(C#N)C21C(=O)c2ccccc2C1=O,107%,111%,86.5%,81.6%,91%,93%,102%,91.9%,108%,87.2%,96.1%,102%,76.8%,88.2%,101%,80.8%,94.9%,89.8%,97.5%,104%
Cn1cc(-c2nonc2-c2c[nH]c3ccccc23)c2ccccc21,17.4%,5.23% (active),42.9%,0.833% (active),-3.69% (active),25.8%,8.43% (active),-35.4% (active),33.2%,7.06% (active),16.6%,5.85% (active),-18.2% (active),12.8%,12.4%,20.7%,21.2%,8.21% (active),23.5%,41.6%
COc1cc2cc(NCc3ccc(OC(F)F)cc3)nc(C)c2cc1OC,75.8%,34%,72.4%,62.6%,67.1%,73.2%,35%,69.1%,87.5%,63.9%,59.9%,25.7%,88.1%,66.2%,62.3%,64.5%,68.3%,47%,27.7%,72.7%
S=c1ssnc1-c1cccs1,123%,73.3%,66.3%,88.8%,116%,97.9%,78.3%,106%,107%,94.2%,99%,105%,97.1%,96.8%,100%,94.3%,57.3%,90.7%,92.3%,112%
Cn1cc(C(=O)c2nc(-c3c[nH]c4ccc(Br)cc34)no2)c2cc(Br)ccc21,3.08% (active),37.7%,43.7%,45.9%,96.4%,55.9%,88.4%,88.7%,109%,47%,56.1%,44%,73.7%,86.2%,52%,39.3%,83.4%,86.1%,78.3%,92%
O=C(CN1CCN(c2cc3c(cc2F)c(=O)c(C(=O)O)cn3C2CC2)CC1)N/N=C/c1ccncc1,106%,91.7%,103%,98.4%,110%,92.8%,96.6%,95.6%,87.9%,96.1%,97.5%,97.8%,89.1%,92.8%,98.8%,91.7%,96.9%,95.7%,99.8%,106%
CCCCCCCCCCCCCCCCCCOc1ccccc1CC(=O)NCC[N+]1(C)CCOCC1,65.5%,15.7%,58.9%,54.1%,-39.4% (active),41.5%,62.8%,54.5%,99.4%,69.6%,91.1%,29.8%,46.9%,25.9%,10.1%,-46.4% (active),75%,56.3%,55.5%,74.7%
N#Cc1c(N2CCOCC2)nc(=S)[nH]c1-c1ccccc1,87.6%,93.4%,-3.74% (active),73.1%,70.8%,87.3%,54.5%,91.3%,91.8%,80.2%,86.6%,86.1%,15.1%,84.8%,78.5%,47%,63%,43.6%,80%,79.6%
C#CC#CC#CC#CC#CC#CC#CC#CC[C@H]1OC[C@@H](COC(=O)O[C@@H](C(=O)O[C@H]2C[C@@]3(O)[C@@H](OC(=O)c4ccccc4)[C@@H]4[C@]5(OC(C)=O)CO[C@@H]5C[C@H](O)[C@@]4(C)C(=O)[C@H](OC(C)=O)C(=C2C)C3(C)C)[C@@H](NC(=O)c2ccccc2)c2ccccc2)O1,41.1%,22.7%,62.5%,66%,50.7%,65.9%,43.5%,54.1%,64.6%,25.3%,95.2%,7.9% (active),32.8%,55.8%,43.4%,45.7%,64.8%,50.9%,41.1%,62.8%
NC(=O)OCCn1cc(-c2nc(-c3c[nH]c4ncccc34)cs2)c2ccccc21,64.9%,11.8%,62.4%,49.7%,46.3%,50%,25.5%,33.8%,60.5%,11.8%,28%,8.34% (active),10.6%,42.2%,20%,33.2%,18.5%,32.9%,30.1%,61.7%
N#Cc1c(-c2ccccc2)nc2c(c(-c3ccccc3)nn2-c2ccccc2)c1-c1ccc(N2CCOCC2)cc1,91.5%,-20% (active),104%,97.3%,95%,104%,107%,93.7%,101%,92.3%,37.3%,52.4%,86.9%,94.5%,65.9%,81.7%,98.8%,106%,51.6%,107%
COc1ccc2nc3cc(Cl)ccc3c(NCCN)c2c1,-94.1% (active),-64.6% (active),-71% (active),-71.6% (active),-85.9% (active),-53.7% (active),-92.3% (active),-72% (active),101%,-74.7% (active),-37.7% (active),-42.5% (active),91.6%,7.75% (active),-81.4% (active),6.63% (active),79.6%,-71.2% (active),-86.4% (active),-65.8% (active)
